Results: the supplement of paper PMC12645437, “Orthogonal IMiD-Degron Pairs Induce Selective Protein Degradation in Cells” (ACS Chemical Biology, 2025)
Over roughly 8,300 sequences, “log2 fold change of degron read counts, EGFP-low vs EGFP+ sorted cells (limma voom), compound-induced degradation” has its median near -1.1; the highest 2% begin near 3.2. What follows is part of a selection rich in the highest values, with near analogues and random picks from the rest.

T1: CRBN, Q96SW2
T1 chain: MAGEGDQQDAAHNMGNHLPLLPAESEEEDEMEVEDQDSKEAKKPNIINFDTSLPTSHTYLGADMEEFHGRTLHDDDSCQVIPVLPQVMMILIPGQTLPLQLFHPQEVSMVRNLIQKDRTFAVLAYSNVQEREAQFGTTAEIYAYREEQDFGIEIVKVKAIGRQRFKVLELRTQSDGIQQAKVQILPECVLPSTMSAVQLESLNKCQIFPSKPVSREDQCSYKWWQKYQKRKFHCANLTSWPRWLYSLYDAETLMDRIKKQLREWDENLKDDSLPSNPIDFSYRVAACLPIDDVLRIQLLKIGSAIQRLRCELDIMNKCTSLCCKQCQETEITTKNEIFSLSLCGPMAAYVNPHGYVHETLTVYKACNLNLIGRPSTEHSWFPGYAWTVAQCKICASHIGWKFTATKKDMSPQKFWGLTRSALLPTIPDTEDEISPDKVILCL


Target: T1, CRBN, Q96SW2
Experiment: log2 fold change of degron read counts, EGFP-low vs EGFP+ sorted cells (limma voom), compound-induced degradation; higher = more compound-induced degradation of the degron-EGFP fusion; degrons are variants of IKZF1/3 zinc finger 2; compound dose not given here
Conditions: Jurkat, 18 h
Experimental: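 Pooled library of 8380 IKZF3 ZF2 degron mutants (positions 146-167 varied within the IKZF3 130-189 degron; only the varied core is printed, flanks not printed) fused to EGFP with IRES-mCherry, lentivirally expressed in Jurkat cells. mCherry+ cells were treated with one IMiD compound for 18 h (dose not stated) and FACS-sorted into EGFP-low and EGFP+ populations. Degron sequences were counted by NGS, and log2FC (EGFP-low vs EGFP+) was estimated by limma voom over 3 biological replicates.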

[1] = compound: compound 19 (5-tert-butyl-thalidomide)
[2] = compound: compound 22 (5-morpholino-thalidomide)
[3] = compound: compound 33 (diphenyl IMiD analogue)
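Also: pooled lentiviral library of zinc finger degron-EGFP fusions in mCherry-positive Jurkat cells, FACS-sorted after compound exposure, with degron abundance counted by next-generation sequencing.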

Sequence	log2 fold change of degron read counts [1]	log2 fold change of degron read counts [2]	log2 fold change of degron read counts [3]	log2 fold change of degron read counts (compound: thalidomide)
FRCEICGRNFTQKGNLLRHIKL [46F_47R_49E_50I_52G_53R_54N_55F_67L_, Q9UKT9]	-2.69	-2.64	-1.31	-0.795
FACNQCGAFFTQKGNLLRHIKL [46F_47A_49N_50Q_52G_53A_54F_55F_67L_, Q9UKT9]	-1.64	-2.14	-1.53	-2.28
FRCEICGRGFTQKGNLLRHIKL [46F_47R_49E_50I_52G_53R_54G_55F_67L_, Q9UKT9]	-2	-1.92	-0.0801	-0.562
FCCEVCGASFTQKGNLLRHIKL [46F_47C_49E_50V_52G_53A_54S_55F_67L_, Q9UKT9]	3.45	2.85	2.25	2.34
FECEVCGASFTQKGNLLRHIKL [46F_47E_49E_50V_52G_53A_54S_55F_67L_, Q9UKT9]	2.09	-1.03	1.48	2.32
FKCEVCGASFTQKGNLLRHIKL [46F_47K_49E_50V_52G_53A_54S_55F_67L_, Q9UKT9]	1.43	-1.05	-2	0.154
FDCEVCGASFTQKGNLLRHIKL [46F_47D_49E_50V_52G_53A_54S_55F_67L_, Q9UKT9]	2.81	0.541	0.131	0.979
FTCEVCGASFTQKGNLLRHIKL [46F_47T_49E_50V_52G_53A_54S_55F_67L_, Q9UKT9]	2.27	2.96	2.53	3.12
FSCEVCGASFTQKGNLLRHIKL [46F_47S_49E_50V_52G_53A_54S_55F_67L_, Q9UKT9]	3.58	2.8	2.27	1.63
FWCEVCGASFTQKGNLLRHIKL [46F_47W_49E_50V_52G_53A_54S_55F_67L_, Q9UKT9]	3.77	3.54	2.67	1.37
FWCNVCGASFTQKGNLLRHIKL [46F_47W_49N_50V_52G_53A_54S_55F_67L_, Q9UKT9]	1.46	3.01	1.08	-0.303
FGCEVCGASFTQKGNLLRHIKL [46F_47G_49E_50V_52G_53A_54S_55F_67L_, Q9UKT9]	3.37	2.27	1.58	0.816
FQCEQCGAAFTQKGNLLRHIKL [46F_47Q_49E_50Q_52G_53A_54A_55F_67L_, Q9UKT9]	-0.398	0.724	0.313	3.01
LTCNQCGFPCTQKGNLLRHIKL [46L_47T_49N_50Q_52G_53F_54P_55C_67L_, Q9UKT9]	-2.43	-2.96	-2.54	-1.71
FTCEVCGAFFTQKGNLLRHIKL [46F_47T_49E_50V_52G_53A_54F_55F_67L_, Q9UKT9]	-0.934	-0.537	0.743	0.936
FSCDQCGAMFTQKGNLLRHIKL [46F_47S_49D_50Q_52G_53A_54M_55F_67L_, Q9UKT9]	-1.8	-2.9	-1.87	-2.82
FSCPQCGAAFTQKGNLLRHIKL [46F_47S_49P_50Q_52G_53A_54A_55F_67L_, Q9UKT9]	0.138	-0.952	1.89	-0.879
FWCPICGHMFTQKGNLLRHIKL [46F_47W_49P_50I_52G_53H_54M_55F_67L_, Q9UKT9]	-0.107	-0.117	0.131	-0.274
LHCPICGFMCTQKGNLLRHIKL [46L_47H_49P_50I_52G_53F_54M_55C_67L_, Q9UKT9]	2.17	2.35	2.28	1.44
FVCEQCGATFTQKGNLLRHIKL [46F_47V_49E_50Q_52G_53A_54T_55F_67L_, Q9UKT9]	-2.6	-1.48	0.0752	-0.452
FLCNQCGADFTQKGNLLRHIKL [46F_47L_49N_50Q_52G_53A_54D_55F_67L_, Q9UKT9]	-2.76	-3.21	-2.79	-2.29
FYCEICGHEFTQKGNLLRHIKL [46F_47Y_49E_50I_52G_53H_54E_55F_67L_, Q9UKT9]	-2.18	-2.9	-1.81	-2.55
FYCPQCGAFFTQKGNLLRHIKL [46F_47Y_49P_50Q_52G_53A_54F_55F_67L_, Q9UKT9]	0.239	0.269	0.837	-1.07
FFCEVCGASFTQKGNLLRHIKL [46F_47F_49E_50V_52G_53A_54S_55F_67L_, Q9UKT9]	3.45	3.66	2.48	1.61
FLCEVCGASFTQKGNLLRHIKL [46F_47L_49E_50V_52G_53A_54S_55F_67L_, Q9UKT9]	1.64	-0.285	1.43	1.45
FNCEVCGASFTQKGNLLRHIKL [46F_47N_49E_50V_52G_53A_54S_55F_67L_, Q9UKT9]	3.22	1.38	0.489	0.435
FICNICGAGFTQKGNLLRHIKL [46F_47I_49N_50I_52G_53A_54G_55F_67L_, Q9UKT9]	-0.991	1.17	1.13	1.71
FTCEICGRFFTQKGNLLRHIKL [46F_47T_49E_50I_52G_53R_54F_55F_67L_, Q9UKT9]	-1.56	-2.16	-1.26	-1.11
